# In PubChem BioAssay AID1159580 (chemical genetic matrix, 2015):
# Among all 5,500 compounds or so, about 2,000 (36%) were called active. About 18% were inconclusive and are not listed. The list shows a part of the results. Values without a mark were called inactive. Rule as the data show it: active = normalized growth mostly below about 0.91 (no sharp cut-off); inconclusive = no clear call, values can overlap the other calls; inactive = mostly above about 0.92.
# Assay: chemical genetic growth profiling, strain panel (AID 1159580);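 also: tested at 20 µM; growth read once vehicle control cultures reached saturation at 30 °C; 1 = growth at the plate median or of vehicle wells; lower values mean less growth of the strain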
# Conditions: growth OD
# [1] = S. cerevisiae deletion strains, locus YAL013W, strain DEP1, hits give low values
# [2] = S. cerevisiae deletion strains, locus YBR229C, strain ROT2, hits give low values
# [3] = S. cerevisiae deletion strains, locus YDL101C, strain DUN1, hits give low values
# [4] = S. cerevisiae deletion strains, locus YDL134C, strain PPH21, hits give low values
# [5] = S. cerevisiae deletion strains, locus YDR150W, strain NUM1, hits give low values
# [6] = S. cerevisiae deletion strains, locus YEL061C, strain CIN8, hits give low values
# [7] = S. cerevisiae deletion strains, locus YGR078C, strain PAC10, hits give low values
# [8] = S. cerevisiae deletion strains, locus YHR030C, strain SLT2, hits give low values
# [9] = S. cerevisiae deletion strains, locus YHR087W, strain rtc3, hits give low values
# [10] = S. cerevisiae deletion strains, locus YJR043C, strain POL32, hits give low values
# [11] = S. cerevisiae deletion strains, locus YJR075W, strain HOC1, hits give low values
# [12] = S. cerevisiae deletion strains, locus YLR039C, strain RIC1, hits give low values
# [13] = S. cerevisiae deletion strains, locus YLR058C, strain SHM2 (second series), hits give low values
# [14] = S. cerevisiae deletion strains, locus YLR085C, strain ARP6, hits give low values
# [15] = S. cerevisiae deletion strains, locus YLR262C, strain YPT6, hits give low values
# [16] = S. cerevisiae deletion strains, locus YML094W, strain GIM5, hits give low values
# [17] = S. cerevisiae deletion strains, locus YMR219W, strain ESC1, hits give low values
# [18] = S. cerevisiae deletion strains, locus YMR263W, strain SAP30, hits give low values
# [19] = S. cerevisiae deletion strains, locus YNL153C, strain GIM3, hits give low values
# [20] = S. cerevisiae deletion strains, locus YNL298W, strain CLA4 (second series), hits give low values
# [21] = S. cerevisiae deletion strains, locus YNL322C, strain KRE1, hits give low values
# [22] = S. cerevisiae deletion strains, locus YNR030W, strain Alg12, hits give low values
# [23] = S. cerevisiae deletion strains, locus YPL055C, strain LGE1, hits give low values
# [24] = S. cerevisiae deletion strains, locus YPL241C, strain CIN2, hits give low values
# [25] = S. cerevisiae deletion strains, locus YPR135W, strain CTF4, hits give low values
structure (smiles),measurement,setting,value
CCN(CC)c1ccc(NC(=O)c2c(F)cccc2F)c(N(CC)CC)n1,normalized growth,[1],0.986
same,normalized growth,[2],0.98
same,normalized growth,[3],0.955
same,normalized growth,[4],0.993
same,normalized growth,[5],0.99
same,normalized growth,[6],0.964
same,normalized growth,[7],0.98
same,normalized growth,[8],0.698
same,normalized growth,[9],0.952
same,normalized growth,[10],0.99
same,normalized growth,[11],0.954
same,normalized growth,[12],0.815
same,normalized growth,[13],1
same,normalized growth,[14],0.91
same,normalized growth,[15],0.863
same,normalized growth,[16],0.953
same,normalized growth,[17],0.997
same,normalized growth,[18],1
same,normalized growth,"S. cerevisiae deletion strains, locus YMR307W, strain GAS1, hits give low values",0.574 (active)
same,normalized growth,[19],0.991
same,normalized growth,[20],0.935
same,normalized growth,[21],0.987
same,normalized growth,[22],0.942
same,normalized growth,[23],0.963
same,normalized growth,[24],1.05
same,normalized growth,[25],0.8
same,normalized growth,"S. cerevisiae strains, strain wild type, hits give low values",0.988
O=C(Nc1cc2cc([N+](=O)[O-])ccc2oc1=O)c1c(F)cccc1F,normalized growth,[1],1.02
same,normalized growth,[2],1.02
same,normalized growth,"S. cerevisiae deletion strains, locus YCL061C, strain MRC1, hits give low values",0.989
same,normalized growth,[3],0.98
same,normalized growth,[4],1.01
same,normalized growth,[5],0.96
same,normalized growth,[6],1.01
same,normalized growth,[7],1
same,normalized growth,[8],0.994
same,normalized growth,[9],1.09
same,normalized growth,"S. cerevisiae deletion strains, locus YJL187C, strain SWE1, hits give low values",1.03
same,normalized growth,[10],0.999
same,normalized growth,[11],1.02
same,normalized growth,[12],1.07
same,normalized growth,[13],1.04
same,normalized growth,[14],1.07
same,normalized growth,[15],1.07
same,normalized growth,[16],1.05
same,normalized growth,[17],1.03
same,normalized growth,[18],0.936
same,normalized growth,"S. cerevisiae deletion strains, locus YNL128W, strain TEP1, hits give low values",1.01
same,normalized growth,[19],1.02
same,normalized growth,[20],1.02
same,normalized growth,[21],1.01
same,normalized growth,[22],1.04
same,normalized growth,"S. cerevisiae deletion strains, locus YOL006C, strain TOP1, hits give low values",1
same,normalized growth,[23],1.03
same,normalized growth,[24],1.02
same,normalized growth,[25],1.01
